Screening results from PubChem BioAssay.
Compounds with a hit are over-represented: about 3.7% of the library has one in this group of screens.
Nrf2 inh: Nrf2 qHTS screen for inhibitors | A549 ARE-Fluc reporter, luciferase luminescence, 18-24 h | Potency, µM (series often up to 46 µM), usual class: inhibitors | 2.1% of 360,000 active; also: nearly all actives have a fitted effect of over 60% in size
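Cells were seeded and rested 2 h, then exposed to compounds for 18-24 h. CellTiter-Fluor was read first as a viability measure. BugLite was added 15 min before the final luminescent read of ARE-luciferase activity in A549 cells.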
Nrf2 ARE act: qHTS of Nrf2 Activators. AREc32 ARE-luciferase reporter (MCF7-derived line), luminescence, 24 h. Potency, µM (highest dose often 46.1 µM), actives largely listed as activators. 0.31% of 410,000 active. AID 624171, 2012; also: nearly all actives have a fitted effect of over 65% in size
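AREc32_Fluc, 1000 cells/well, OPTI-MEM + 5% FBS, o/n 37 deg C 5% CO2; 23 nL cpd by pin tool, 24 hr; Steady-Glo 30 min RT, luminescence.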
A549 tox: Nrf2 qHTS screen for inhibitors: counterscreen for cytotoxicity; Potency, µM (doses to about 46 µM), usual class: inhibitors; 0.16% of 390,000 active; AID 504648, 2011; A549 ARE-Fluc cells, CellTiter-Fluor viability, 18-24 h
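Cytotoxicity counterscreen: CellTiter-Fluor fluorescence was measured in A549 ARE_Fluc cells after 18-24 h of compound exposure in a concentration series. The subsequent BugLite luminescent read reports ARE-luciferase activity.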
ELG1 repair inh: qHTS screen for small molecules that inhibit ELG1-dependent DNA repair in human embryonic kidney (HEK293T) cells expressing luciferase-tagged ELG1 | 2.3% of 330,000 active | HEK293T ELG1-luciferase reporter, luminescence, 16 h; DNA damage induced by 5-fluorouridine | Potency, µM (series often up to 46.1 µM), actives largely listed as inhibitors; also: nearly all actives have a fitted effect of over 55% in size
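Luminescence from the luciferase reporter, measured 30 min after ONE-Glo reagent at room temperature, was the read-out. Beforehand, 2,000 cells per well were exposed for 16 hr at 37 °C to 5-fluorouridine together with compound or vehicle.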
Large screens that a line does not name were inactive. Calls follow the shape of the dose curve; as a rule, active = well fitted curve in the direction sought with a large enough effect; inconclusive = small, poorly fitted or top-dose-only effect, or another doubt; inactive = no such curve, though single readings can be large; an effect the other way counts as inactive or inconclusive.

O=C(COC(=O)c1nc(Cl)c(Cl)c(Cl)c1Cl)c1ccc[nH]1	Nrf2 ARE act 22µM, ELG1 repair inh inconclusive
COc1ccccc1N1CCN(C(=O)c2cccc(S(=O)(=O)N3CCCCCC3)c2)CC1	Nrf2 inh inconclusive, ELG1 repair inh 13µM
O=C(Cn1c(C(F)(F)F)nc2ccccc21)c1ccccc1	Nrf2 inh 20.6µM
C=C1C(=O)O[C@H]2C[C@H]1[C@@H](OC(C)=O)C/C(C)=C/CC/C(C)=C\CC[C@]2(C)O	Nrf2 inh 15µM, A549 tox inconclusive (no result: ELG1 repair inh)
CCOC(=O)c1c(NC(=O)c2cc(-c3ccccc3)on2)sc2c1CCCC2	none (no result: Nrf2 inh, ELG1 repair inh)
O=C(c1ccccc1)N1CCC(c2nc3c(nnn3Cc3ccccc3Cl)c(=O)[nH]2)CC1	ELG1 repair inh inconclusive
Cn1c(N)c(C(=O)COC(=O)c2ccc(-c3ccccc3)cc2)c(=O)n(C)c1=O	ELG1 repair inh 23.1µM
COC(=O)c1cc(OC)c(OC)cc1NC(=O)c1ccco1	A549 tox inconclusive, ELG1 repair inh 23.1µM
Cc1cccc(-c2nc(CSCC(=O)N3CCN(c4ccccn4)CC3)c(C)o2)c1	Nrf2 inh 20.6µM, ELG1 repair inh inconclusive
CCC1CN(C(=O)N2CCC(C(=O)NCc3cccc(OC)c3OC)CC2)c2cc(C)ccc2O1 (stereo not given)	ELG1 repair inh 15µM
COC(=O)c1ccccc1NC(=O)c1ccc(-c2nc(COc3ccccc3)c(C)o2)cc1	none (no result: ELG1 repair inh)
Cc1ccc(CNC(=O)c2ccc3c(c2)nc(C)n3-c2cccc(F)c2)cc1	none (no result: Nrf2 inh, ELG1 repair inh)
CCc1ccc(-n2c(=O)c3c4c(sc3n(Cc3cc(=O)n5c(C)cccc5n3)c2=O)CCC4)cc1	none (no result: ELG1 repair inh)
COc1cc(OC)cc(C(=O)Nc2cc(NC(=O)c3ccco3)ccc2OC)c1	ELG1 repair inh 20.6µM
CCc1ccc2occ(CC(=O)Nc3c(C(=O)c4ccc(C)cc4)oc4ccccc34)c2c1	none (no result: ELG1 repair inh)
Cc1ccc(N=C(NOCc2ccc(Cl)cc2Cl)c2nonc2N)c(C)c1	Nrf2 inh 23µM
O=C(Nc1cccc(S(=O)(=O)NC2=NCCC2)c1)c1ccc(C(F)(F)F)cc1	Nrf2 inh 18.4µM, ELG1 repair inh inconclusive
O=C(NN1C(=O)/C(=C/c2cccs2)SC1=S)c1ccncc1	A549 tox inconclusive, ELG1 repair inh 4.1µM
COC(=O)c1sccc1NC(=O)c1ccccc1[N+](=O)[O-]	Nrf2 ARE act 11.2µM
Cc1cc(/C=C(\C#N)C(N)=O)c(C)n1-c1ccc(N2CCOCC2)c([N+](=O)[O-])c1	Nrf2 inh inconclusive, A549 tox inconclusive, ELG1 repair inh 23µM
O=P(OCC1CCCO1)(OCC1CCCO1)OCC1CCCO1 (stereo not given)	none (no result: ELG1 repair inh)
O=C1/C(=C/c2ccccc2)CCC1C1CCCC1 (stereo not given)	Nrf2 inh inconclusive, ELG1 repair inh inconclusive
CCNC(=O)CC1C(=O)N(c2ccccc2)C(=O)N1CCOC (stereo not given)	none
S=c1[nH]ncn1/N=C/c1ccco1	none (no result: Nrf2 inh, A549 tox, ELG1 repair inh)
CCC(C(=O)NCCC(C)C)n1ccc2cc(S(=O)(=O)N3CCCCC3)ccc21 (stereo not given)	Nrf2 inh 13µM
Brc1ccc(-c2ccc(/C=N/Nc3nc(N4CCOCC4)nc(N4CCOCC4)n3)o2)cc1	ELG1 repair inh 5.8µM
CC(=O)Nc1nn(C)c2nc3cc(C)ccc3cc12	none
COc1ccccc1C1CC(c2cccs2)=Nc2ccccc2S1 (stereo not given)	Nrf2 ARE act 18µM, ELG1 repair inh inconclusive
Cn1cnc2c(NCc3ccccc3)nc(Cl)nc21	none (no result: Nrf2 ARE act, ELG1 repair inh)
CCn1c(SCC(=O)Nc2nccs2)nnc1-c1ccc(S(=O)(=O)N2CCCCC2)cc1	ELG1 repair inh 20.6µM
O=C(NC1CCCCC1)C(c1cccnc1)N(C(=O)CCl)c1cccc(Cl)c1 (stereo not given)	Nrf2 inh inconclusive, Nrf2 ARE act 13µM, ELG1 repair inh 21µM
OC(c1ccc(Cl)c(F)c1)c1ncc(-c2cccc(F)c2)[nH]1 (stereo not given)	none (no result: Nrf2 inh, A549 tox, ELG1 repair inh)
N#C/C(=C\c1ccccn1)c1ccccn1	Nrf2 inh inconclusive, Nrf2 ARE act 22.4µM, ELG1 repair inh inconclusive
CCCCC(=O)N(Cc1nc2sc(C)c(C)c2c(=O)[nH]1)C1CCCC1	ELG1 repair inh 20.6µM
CCOC(=O)c1sc2nccc(N(C)C)c2c1N=CNOCc1ccccc1	Nrf2 inh inconclusive, ELG1 repair inh inconclusive
O=C(Cc1c[nH]c2ccccc12)N/N=C/c1ccccc1O	ELG1 repair inh inconclusive
COc1cccc(/C(C)=N/NC(=O)c2cc(-c3cccnc3)nc3ccccc23)c1	Nrf2 inh 21µM, ELG1 repair inh inconclusive
O=C(CCCN1C(=O)/C(=C\c2cccc(Br)c2)SC1=S)Nc1cccnc1	Nrf2 inh inconclusive, Nrf2 ARE act 10µM, A549 tox inconclusive, ELG1 repair inh inconclusive
CCOC(=O)c1cc(-c2ccc(C)cc2)n(CCC(=O)Nc2ccc(OC)c(OC)c2)c1C	Nrf2 inh 18.4µM (no result: ELG1 repair inh)
O=C(Nc1cccc(S(=O)(=O)C(F)F)c1)c1ccc(S(=O)(=O)N2CCCCC2)cc1	Nrf2 inh 16.4µM, A549 tox inconclusive, ELG1 repair inh 13µM
CC(C)(C)n1nnnc1C(c1ccc(C(F)(F)F)cc1)N(Cc1ccc(F)cc1)Cc1ccco1 (stereo not given)	Nrf2 inh inconclusive
O=C1CSC(c2cn(-c3ccccc3)nc2-c2cc3ccccc3oc2=O)N1Cc1ccco1 (stereo not given)	ELG1 repair inh 16.4µM (no result: A549 tox)
Cc1ccc(S(=O)(=O)c2nnn3c2nc(Nc2ccc(C(C)C)cc2)c2sccc23)cc1C	Nrf2 inh 20.6µM (no result: ELG1 repair inh)
CCC1CCc2nc3sc(C(=O)Nc4ccc(F)cc4F)c(N)c3cc2C1 (stereo not given)	none (no result: ELG1 repair inh)
CC(C)OCCCNC(=O)CN1C(=O)c2ccccc2Sc2ncccc21	Nrf2 inh inconclusive (no result: ELG1 repair inh)
CS(=O)(=O)c1ncc(Cl)c(C(=O)N(Cc2ccc(Cl)cc2)Cc2ccco2)n1	Nrf2 inh 23.1µM, A549 tox inconclusive (no result: ELG1 repair inh)
COc1ccc(-n2c(=O)c3ccc(C(=O)NCc4ccc(C)cc4)cc3n(Cc3ccc(F)cc3Cl)c2=O)cc1	none (no result: ELG1 repair inh)
O=C(CCl)Nc1cccc(S(=O)(=O)NC2=NCCCCC2)c1	Nrf2 inh 20.6µM, Nrf2 ARE act inconclusive, ELG1 repair inh inconclusive
Cc1ccc(NC(=S)N(CCN2CCOCC2)Cc2cc3cc4c(cc3[nH]c2=O)OCO4)cc1	none
COc1nc(C#N)nc(N2CCCC2)n1	Nrf2 inh inconclusive (no result: Nrf2 ARE act, ELG1 repair inh)
COc1ccc(S(=O)(=O)Nc2ccc3c(c2)C(=O)N([C@H](C)CO)C[C@H](C)[C@@H](CN(C)Cc2ccncc2)OCCCC[C@@H](C)O3)cc1	none (no result: Nrf2 inh, A549 tox, ELG1 repair inh)
CCCCCCn1nc(C(=O)OCC(=O)c2c(N)n(C)c(=O)n(C)c2=O)c2ccccc2c1=O	Nrf2 inh 23.1µM, ELG1 repair inh inconclusive
